Compound activity (PubChem BioAssay)
The list is not random: actives were taken first. Their share in the collection is about 11%.
FLuc inh = inhibitors of firefly (Photinus pyralis) luciferase. P08659. purified P. pyralis luciferase, luminescence, biochemical. Potency, µM (series often up to 115 µM), most hits filed as inhibitors. hit rate 2.5% among 76,000. AID 1347043; active = well fitted curve in the direction sought with a large enough effect; inconclusive = small, poorly fitted or top-dose-only effect, or another doubt; inactive = no such curve, though single readings can be large; an effect the other way counts as inactive or inconclusive; also: % is scaled to controls: 0 for no effect and ±100 for the full control effect; nearly all actives have a fitted effect of over 65% in size
Target sequence (P08659 whole entry, looked up): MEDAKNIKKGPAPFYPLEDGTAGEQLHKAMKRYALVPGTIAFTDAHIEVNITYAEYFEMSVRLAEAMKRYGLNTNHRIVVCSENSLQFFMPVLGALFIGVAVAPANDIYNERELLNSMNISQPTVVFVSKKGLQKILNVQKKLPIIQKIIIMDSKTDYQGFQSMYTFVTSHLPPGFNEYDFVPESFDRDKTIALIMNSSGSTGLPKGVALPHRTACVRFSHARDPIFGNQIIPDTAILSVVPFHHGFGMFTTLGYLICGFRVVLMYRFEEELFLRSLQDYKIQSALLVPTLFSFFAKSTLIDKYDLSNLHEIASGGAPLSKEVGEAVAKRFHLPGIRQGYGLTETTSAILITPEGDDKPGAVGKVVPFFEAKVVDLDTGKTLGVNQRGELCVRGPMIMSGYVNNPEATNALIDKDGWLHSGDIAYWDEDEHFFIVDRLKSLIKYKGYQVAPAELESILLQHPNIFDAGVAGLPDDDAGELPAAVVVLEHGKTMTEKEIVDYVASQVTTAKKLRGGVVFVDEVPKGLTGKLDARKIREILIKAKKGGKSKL
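Inhibitors were tested against purified firefly luciferase in a biochemical, low-substrate format (both substrates at 10uM) and luminescence measured with a CCD imager.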
NIH3T3 tox = NIH 3T3 cell cytotoxicity; NIH 3T3 viability, CellTiter-Glo ATP luminescence, 48-72 h; Potency, µM (highest dose often 96.7 µM), inactives show top-dose activity change, negative = cytotoxicity, actives largely listed as inhibitors; hit rate 4.3% among 94,000; AID 1345082; active = well fitted curve in the direction sought with a large enough effect; inconclusive = small, poorly fitted or top-dose-only effect, or another doubt; inactive = no such curve, though single readings can be large; an effect the other way counts as inactive or inconclusive; also: % is scaled to controls: 0 for no effect and ±100 for the full control effect; nearly all actives have a fitted effect of over 55% in size
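Cytotoxicity is measured as loss of cellular ATP: NIH 3T3 cells (400/well) are exposed to compound for 48 or 72 hr at 37 °C, then CellTiter-Glo luminescence is imaged after 10 min at room temperature.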
hNpr1 antagonist = antagonists of human natriuretic peptide receptor Npr1; AID 1347048; hit rate 1.6% among 76,000; HEK293 hNpr1 GloSensor cGMP, ANP-stimulated luminescence; P16066; Potency, µM (doses to about 46.3 µM), for the others: top-dose activity change, negative = inhibition, hits mostly inhibitors; also: % is scaled to controls: 0 for no effect and ±100 for the full control effect; nearly all actives have a fitted effect of over 60% in size
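HEK293 cells stably expressing human Npr1 and cGMP GloSensor pGS-40F, loaded 2 h with 2% GloSensor reagent, given compound 30 min at room temperature. Luminescence read before and 20 min after 0.1 nM hNppA.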
HEK293 tox = HEK 293 cell cytotoxicity. AID 1345083. hit rate 6.6% among 94,000. Potency, µM (highest dose often 115 µM), for the others: at the top dose activity change, negative = cytotoxicity, actives largely listed as inhibitors. HEK 293 viability, ATP luminescence (CellTiter-Glo), 48-72 h; active = well fitted curve in the direction sought with a large enough effect; inconclusive = small, poorly fitted or top-dose-only effect, or another doubt; inactive = no such curve, though single readings can be large; an effect the other way counts as inactive or inconclusive; also: % is scaled to controls: 0 for no effect and ±100 for the full control effect; nearly all actives have a fitted effect of over 60% in size
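qHTS cytotoxicity; HEK 293, 250 cells/well; compound pinned; 48 or 72 hr, 37 degree Celsius, 5% CO2, 95% humidity; CellTiter-Glo, 10 min RT; luminescence (ATP).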
Npr1 antag conf = hNpr1 antagonism, confirmation assay; hit rate 76% among 1,400; shares compounds with hNpr1 antagonist; AID 1347044; Potency, µM (top dose mostly 57.6 µM), for the others: at the top dose activity change, negative = inhibition, actives largely listed as inhibitors; HEK293 hNpr1 cGMP GloSensor luminescence, ANP-stimulated; also: nearly all actives have a fitted effect of over 70% in size
Npr2 selectivity = hNpr2 antagonism, selectivity versus Npr1; Potency, µM (series often up to 57.6 µM), for the others: at the highest dose activity change, negative = inhibition, hits mostly inhibitors; shares compounds with hNpr1 antagonist; HEK293 hNpr2 GloSensor cGMP luminescence, CNP-stimulated; hit rate 67% among 1,400; also: nearly all actives have a fitted effect of over 70% in size
FLuc inh counter = counter-screen for Npr1 antagonists: firefly luciferase inhibitors; purified FLuc enzyme, luminescence, Km substrate; hit rate 0.7% among 1,400; shares compounds with hNpr1 antagonist; Potency, µM (titrated, usually from 57.6 µM), for inactives: top-dose activity change, negative = inhibition, actives largely listed as inhibitors; active = well fitted curve in the direction sought with a large enough effect; inconclusive = small, poorly fitted or top-dose-only effect, or another doubt; inactive = no such curve, though single readings can be large; an effect the other way counts as inactive or inconclusive; also: series mostly up to about 58 µM; 0% is about no effect
GloSensor cGMP = reduces cGMP signal in GloSensor control cells; hit rate 69% among 1,400; shares compounds with hNpr1 antagonist; HEK293 GloSensor cGMP, SNP-stimulated, luminescence; Potency, µM (titrated, usually from 57.6 µM), for the others: at the highest dose activity change, negative = inhibition, most hits filed as inhibitors; also: % is scaled to controls: 0 for no effect and ±100 for the full control effect; nearly all actives have a fitted effect of over 70% in size
Active calls of the source: *; i = inactive; ? = inconclusive; · = not tested or not shown; ! = not confirmed by another sample; [ ] = remark or other dose. Unless noted, calls follow the shape of the full dose curve. Potency is read from the fitted curve at half-maximal effect.

SMILES	FLuc inh	NIH3T3 tox	hNpr1 antagonist	HEK293 tox	Npr1 antag conf	Npr2 selectivity	FLuc inh counter	GloSensor cGMP
Cc1ccc(C(=O)N[C@H]2CO[C@H]3[C@@H]2OC[C@@H]3Nc2nccc(-c3ccc(-c4ccccc4)cc3)n2)cc1	i	-27%	?	13µM*	?	-24%	-14%	-27%
COc1ccccc1-c1noc(-c2nc(-c3ccc4c(c3)OCO4)no2)n1	i	-11%	2%	-7%	·	·	·	·
O=C(NC1CCCCC1)N1Cc2[nH]cnc2C[C@H]1c1nc(-c2cccc([N+](=O)[O-])c2)no1	i	?	-4%	-15%	·	·	·	·
CCCCN(C)C(=O)CC1CCN(c2ccnc(OC)n2)CC1	i	?	11µM*	?	17µM*	15µM*	5%	11µM*
OC1CC(c2cc(N3CCC(Cc4noc(C5CC5)n4)CC3)ncn2)C1 (stereo not drawn)	i	?	0.79µM*	-52%	0.86µM*	1.2µM*	1%	0.77µM*
CNC(=O)c1cc(C2CC2)nc2c1c(C1CCCN1C(=O)c1ccccc1Cl)nn2C (stereo not drawn)	·	-24%	·	i	·	·	·	·
COc1ccccc1-c1nnc2ccc(C(=O)N3CCN(C(C)=O)CC3)cn12	·	3%	·	i	·	·	·	·
O=C(Nc1ccc(F)cc1)c1c[nH]c2cccnc12	·	?	·	?	?	?	4.4µM*	22µM*
Cc1nc(C2CC(O)C2)cc(N2CCN(C(=O)c3cccs3)CC2)n1 (stereo not drawn)	i	-27%	3%	-17%	·	·	·	·
CC(=O)N1CCCN(c2ccc3nnc(C4CC4)n3n2)CC1	·	-9%[138 µM]	·	2%[172 µM]	·	·	·	·
COC(=O)N1CCCCC(NC(=O)CCCc2nc(-c3ccccc3C)no2)C1 (stereo not drawn)	i	?	13µM*	35µM*	17µM*	19µM*	-1%	19µM*
CCOc1ccccc1CN1CCC2(CCN(C(=O)c3ccccc3)CC2)Oc2ccccc21	i	-9%	-8%	-15%	·	·	·	·
O=C(c1ccc(F)cc1F)N1CCC2(CC1)N=C(c1ccc(Br)cc1)NO2	i	?	11µM*	?	17µM*	15µM*	-2%	12µM*
COc1cccc(CN2CCC(Oc3ccc(-c4noc(C5CC5)n4)cc3)C2)c1 (stereo not drawn)	i	?	11µM*	40µM*	?	?	-19%	27µM*
COc1cccc(CNc2cc(Cl)nc3ccnn23)c1	i	28µM*	?	?	40µM*	35µM*	2%[86.2 µM]	35µM*
O=C(c1cccc(Cl)c1)N1CCCC(n2cc(-c3nc(-c4ccccc4)no3)nn2)C1 (stereo not drawn)	?	?	16µM*	?	27µM*	27µM*	-29%	27µM*
Clc1cccc(Nc2cnc3ccc(N4CCOCC4)nn23)c1	i	?	?	?	·	·	·	·
Cc1cc(C)c(S(=O)(=O)N2CC(c3nc(-c4ccncc4)no3)C2)c(C)c1	i	?	14µM*	45µM*	24µM*	22µM*	-1%	22µM*
O=C(Nc1cccnc1)c1cc(-c2ccccc2F)cc2c1OCCN2Cc1cccnc1	i	40µM*	?	?	?	31µM*	-16%[86.2 µM]	-5%[86.2 µM]
COc1ccc(C(=O)N2CCC3(CC2)CC(c2cccc(C(F)(F)F)c2)=NO3)cc1	i	22µM*!	11µM*	35µM*!	24µM*	27µM*	3%[6.39 µM]	?
Cc1cn2nnc(C(=O)NCc3ccc(C(C)C)cc3)c2c(=O)[nH]1	i	?	?	?	27µM*	?	0%	24µM*
COc1ccc(C2Cn3nnc(C(=O)N4CCN(C(=O)c5cc(C)ccc5C)CC4)c3CO2)cc1 (stereo not drawn)	i	?	?	?	?	-23%	-1%	-15%
O=C(c1ccc(F)c(Cl)c1)N1CCC(n2cc(-c3nc(-c4ccccc4)no3)nn2)CC1	i	?	13µM*	?	24µM*	22µM*	-20%	22µM*
Cc1nc(N2CCC(NC(=O)c3nccc4ccccc34)CC2)cc(C(F)(F)F)n1	i	?	11µM*	?	19µM*	17µM*	0%	14µM*
O=C(NCc1ccc(F)cc1)C1CCc2nnc(CN[S+](=O)([O-])c3ccccc3Cl)n21 (stereo not drawn)	·	i	·	i	·	·	·	·
SMILES	FLuc inh	NIH3T3 tox	hNpr1 antagonist	HEK293 tox	Npr1 antag conf	Npr2 selectivity	FLuc inh counter	GloSensor cGMP
CC(C)NC(=O)C1CCN(Cc2ccccc2-c2ccccc2F)CC1	·	-25%	·	-13%	·	·	·	·
O=C(Nc1cccc2ccccc12)O[C@@H]1CO[C@H]2[C@@H]1OC[C@@H]2NS(=O)(=O)c1cccc2cccnc12	i	-30%	-3%	-20%	·	·	·	·
CN1CC(=O)N(C2CCNC2)Cc2c1ncnc2N1CC[C@H](N(C)C)C1 (stereo partly drawn)	·	i	·	i	6%	-1%	0%	2%
COc1ccc(CC(=O)N2CCc3nc(C(C)C)nc(-c4ccc(O)cc4)c3CC2)cc1	·	?	·	-24%	·	·	·	·
FC(F)(F)Oc1cccc(CN2CCNc3cc(Nc4cccnc4)ncc3C2)c1	?	?	-1%[70.6 µM]	?	·	·	·	·
COc1cccc(CCC(=O)N2CCC(Cc3nc(-c4ccc(F)cc4)no3)CC2)c1	i	?	11µM*	?	14µM*	17µM*	3%	11µM*
CCCCNC(=O)c1cccc(-c2cc(N3CCN(C)CC3)nc(N)n2)c1	i	-8%	?	?	?	-28%	1%	?
O=C(Cc1c[nH]c2ncc(-c3ccccc3Oc3ccccc3)cc12)N1CCOCC1	i	?	14µM*	50µM*	13µM*	22µM*	-2%[86.2 µM]	13µM*
Cc1ccc(-c2noc([C@@H]3Cc4nc[nH]c4CN3C(=O)CCCC(=O)O)n2)cc1	?	-15%[174 µM]	-3%[70.6 µM]	-5%[172 µM]	·	·	·	·
CN(Cc1noc(C2CCCC2)n1)c1cc(C2CC(O)C2)ncn1 (stereo not drawn)	i	?	?	-44%	22µM*	?	1%	22µM*
CC(=O)Nc1nc2c(s1)C[C@@H]1[C@](C)(CO)[C@H](O)CC[C@@]1(C)[C@@H]2CC(=O)NC1CC1	i	-18%[138 µM]	-3%[70.6 µM]	-11%[172 µM]	·	·	·	·
Cc1ccc(S(=O)(=O)Nc2ccc(C)n(CC(=O)Nc3ccccc3)c2=O)cc1	i	-2%	6%	-13%	·	·	·	·
CCOc1ccc(C(=O)N2CCC3(CC2)N=C(c2ccc(Cl)cc2)NO3)cc1	i	1%	8.9µM*	?	19µM*	17µM*	-3%	15µM*
